Source: PubChem BioAssay (National Center for Advancing Translational Sciences (NCATS))
GLP1R cytotox: cytotoxicity in counter-screen for GLP-1R inverse agonists; 410,000 compounds, 0.13% hits; HEK293 cAMP-luciferase reporter cells, luminescence, 24 h; Potency, µM (doses to about 38.3 µM), for inactives: at the highest dose activity change, negative = inhibition, hits mostly inhibitors;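 note: loss of luciferase light is scored as toxicity; % is set by controls: 0 for no effect and ±100 for the full control effect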
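Compound-treated cells are incubated 24 hr at 37 deg C under 5% CO2 after a 12 hour attachment period, then luciferase detection reagent is added and luminescence is measured following 12 min at room temperature; lowered signal indicates toxicity.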
GLP1R ag: agonists of human GLP-1 receptor; HEK293 GLP-1R CRE-luciferase, luminescence, 4-6 h; cells express a hypersensitive GLP-1R form; 380,000 compounds, 0.007% hits; Potency, µM (doses to about 45.6 µM), for inactives: at the top dose activation, hits mostly activators; note: % of control where 0% means no effect
Target sequence (P43220 whole entry, looked up): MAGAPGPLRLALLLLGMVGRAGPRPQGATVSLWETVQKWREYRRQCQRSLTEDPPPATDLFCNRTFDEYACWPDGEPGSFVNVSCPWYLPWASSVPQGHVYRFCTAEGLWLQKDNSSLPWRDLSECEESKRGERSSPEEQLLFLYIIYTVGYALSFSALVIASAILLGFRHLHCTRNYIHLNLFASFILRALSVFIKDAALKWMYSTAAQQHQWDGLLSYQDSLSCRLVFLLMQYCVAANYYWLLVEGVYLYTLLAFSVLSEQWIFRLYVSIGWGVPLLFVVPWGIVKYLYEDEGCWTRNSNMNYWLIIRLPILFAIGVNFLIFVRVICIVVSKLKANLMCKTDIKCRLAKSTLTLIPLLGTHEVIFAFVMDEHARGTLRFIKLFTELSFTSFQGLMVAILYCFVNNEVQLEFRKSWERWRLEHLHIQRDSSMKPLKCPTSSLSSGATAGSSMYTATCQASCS
GLP1R inv ag: GLP-1 receptor (human) inverse agonism; AID 624417; P43220; Potency, µM (top dose mostly 38.3 µM), inactives show top-dose activity change, negative = inhibition, usual class: inhibitors; HEK293 GLP-1R CRE-luciferase, luminescence, 24 h; GLP-1R form is constitutively active; 410,000 compounds, 1.6% hits; note: % is set by controls: 0 for no effect and ±100 for the full control effect; nearly all actives have a fitted effect of over 55% in size
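GLP-1R inverse agonism mode: basal reporter luminescence in engineered HEK293 cells measured after one day of compound exposure at 37 deg C, with a 12 min room-temperature detection step.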
An asterisk follows results filed as active; i = inactive; ? = inconclusive; nt = no result shown; [ ] = remark or other dose. Only some compounds are listed: those with a hit (about 1.7% of all), similar ones and a draw of the others. Calls come from the whole dose curve; as a rule, active = well fitted curve in the direction sought with a large enough effect; inconclusive = small, poorly fitted or top-dose-only effect, or another doubt; inactive = no such curve, though single readings can be large; an effect the other way counts as inactive or inconclusive. Potency is the fitted concentration of half-maximal effect.

SMILES | GLP1R cytotox | GLP1R ag | GLP1R inv ag
Cc1ccc(-c2nnc(SCC(=O)NC3CCCc4ccccc43)n2N)cc1 (stereo not drawn) | -20% | -3% | ?
Cc1cccc(-n2cc(-c3ccccc3)c3c(NC4CCCC4)ncnc32)c1 | 2% | nt | ?
CC(C)N(C(=O)CSc1nc2ccccc2n1Cc1ccc(F)cc1)C(C)C | ? | 4% | 2.8µM*
CNc1ccccc1C(C)(C)c1cc(-c2cccc(OC)c2)no1 | -11% | 7% | 7.1µM*
COc1ccc(CNC(=O)Cc2c(C)c3cc4c(C)coc4c(C)c3oc2=O)cc1 | -2% | nt | 0%
CCOc1ccc(-n2c(Cc3cc(=O)[nH]c(=O)[nH]3)nnc2SCC(=O)Nc2nnc(C)s2)cc1 | 0% | 2% | 1%
CCOC(=O)c1cccc(NS(=O)(=O)c2ccc(-c3coc(C)n3)cc2)c1 | -9% | -7% | -13%
OCCCn1c(C2CCCN2c2nc(-c3ccc(F)cc3)cs2)nc2cc(Cl)c(Cl)cc21 (stereo not drawn) | -3% | 11% | ?
CC(=Nc1ccc(C)cc1)c1sc2ccccc2c1O | 137% | -7% | 13µM*
O=C(/C=C/c1ccc([N+](=O)[O-])cc1)Nc1ncc([N+](=O)[O-])s1 | ? | -14% | 13µM*
O=C1[C@H]2[C@@H](c3ccccc3)N[C@]3(CCCN(Cc4ccccc4)C3=O)[C@H]2C(=O)N1Cc1ccccc1 | 2% | -5% | -3%
COC(=O)c1c(NC(=O)CSc2nnnn2-c2ccccc2)sc2c1CCC(C(C)(C)C)C2 (stereo not drawn) | 0% | 0% | 5.6µM*
CCCS(=O)(=O)NC(=O)C1(C)CCCN(C(=O)c2c(OC)cccc2OC)C1 (stereo not drawn) | 6% | 5% | 21%
Cc1ccc(C(C(=O)NC2CCCC2)N(C(=O)Cc2cccs2)c2ccc3c(c2)OCCO3)cc1 (stereo not drawn) | -27% | -1% | 10µM*
CCC(Sc1nnc(C)n2c1cc1occc12)C(=O)Nc1ccccc1OC (stereo not drawn) | -9% | nt | 5%
Cc1ccc(-n2nnnc2SCC(=O)NC2CCCc3ccccc32)cc1 (stereo not drawn) | -7% | -1% | 10µM*
COc1ccc(/C=C/C(=O)NC(=S)N2CCN(c3ccccc3OC)CC2)cc1 | -9% | 3% | -9%
COc1ccc(C(C(=O)NCc2ccccc2)n2c(=O)c(-c3cc4ccccc4[nH]3)nc3ccccc32)cc1 (stereo not drawn) | i | nt | ?
Cc1cccc(C(=O)NC(=S)Nc2ccc(S(=O)(=O)N(C)c3ccccc3)cc2)c1 | -2% | 3% | ?
CC1(C)Oc2ccc3ccc(=O)oc3c2[C@@H](O)[C@H]1O | -22% | -2% | 8%
CCc1ccc(S(=O)(=O)N2CCN(c3ccccc3OC)CC2)cc1 | 6% | 0% | ?
Cc1ccccc1OCCc1c(C)[nH]c(=S)[nH]c1=O | -28% | 20% | ?
COc1ccc(-c2oc3ccccc3c(=O)c2OC(=O)c2ccc(C)cc2)cc1 | 108% | 3% | 5%
O=C(O)C1=C[C@H](c2csc3ccccc23)C[C@H](OCc2ccc(CO)cc2)O1 | 14% | -2% | 9%
CC1(C)O[C@@H]2C[C@H]3[C@@H]4CCC5=CC(=O)C=C[C@]5(C)[C@H]4C(O)C[C@]3(C)[C@]2(C(=O)CO)O1 (stereo partly drawn) | nt | -6% | nt
SMILES | GLP1R cytotox | GLP1R ag | GLP1R inv ag
Cc1ccc(NS(=O)(=O)c2ccccc2)c([N+](=O)[O-])c1 | 0% | 1% | 3%
COC(=O)c1ccc(NC(=S)NC2CCCCC2C)cc1 (stereo not drawn) | ? | 0% | 10µM*
COc1ccc(-c2cc(C)no2)cc1S(=O)(=O)N1CCCC(C)C1 (stereo not drawn) | -19% | nt | -26%
Cc1ccccc1OCC(O)CN1CCN(CC(O)COc2ccccc2C)CC1 (stereo not drawn) | -6% | -2% | 8.9µM*
CC1=Nc2cc(C(=O)NCCN3CCOCC3)ccc2Sc2c(C)ccc(C)c21 | -12% | 3% | ?
O=[N+]([O-])c1ccc(C=NN2CCCCCC2)cc1 | 8% | 4% | 11µM*
O=C(CN1C(=O)COc2ccc(S(=O)(=O)NC3CCCC3)cc21)Nc1ccc(Cl)cc1F | -16% | nt | ?
CC(Oc1ccc(-c2ccccc2)c(F)c1)c1ccn(S(=O)(=O)c2ccc(Br)cc2)n1 (stereo not drawn) | -5% | -2% | 7.1µM*
O=c1cc(CN2CCN(C/C=C/c3ccccc3)CC2)c2cc(O)c(-c3ccccc3)cc2o1 | 18% | -4% | -10%
CCCc1nn2c(=O)cc(COC(=O)CNC(=O)COc3ccc(C)cc3)nc2s1 | 4% | nt | 11%
CCOC(=O)c1c(NC(=O)CSc2nnnn2-c2ccccc2)sc2c1CC(C)(C)NC2(C)C | ? | 4% | ?
Cc1cccc(-n2ncc3c(NC4CCCCC4)ncnc32)c1 | -8% | 6% | ?
CCCC(=O)NC(c1ccco1)c1c(O)ccc2ccccc12 (stereo not drawn) | -9% | -2% | ?
Cc1ccc(OCCCC(=O)Nc2ccc(Cl)c(S(=O)(=O)N3CCOCC3)c2)cc1 | -2% | -4% | 11µM*
COc1ccc(NC(=O)c2c(NCc3ccc(C)o3)sc3c2CCC(C)C3)cc1 (stereo not drawn) | -11% | nt | ?
CN1CCN(c2oc(Cc3cccc4ccccc34)nc2C#N)CC1 | 0% | 18% | ?
COC(=O)c1cn(C(=O)c2ccc(C)cc2C)c2ccccc12 | -12% | 0% | 5µM*
CCc1cc(C(=O)N2CCc3c([nH]c4ccccc34)C2c2ccc(OC)cc2F)no1 (stereo not drawn) | 1% | 10% | ?
CN(C)c1ccc(C(CNC(=O)COc2ccc(Cl)cc2)N2CCCC2)cc1 (stereo not drawn) | -22% | 13% | 11µM*
CSc1nc(Cl)c(Cc2ccc(OC(C)C)cc2)c(N2CCOCC2)n1 | 12% | 8% | 13µM*
OC[C@@H]1CN(Cc2ccc(-c3ccccc3)cc2)C[C@H](n2cnc3c(Nc4ccccc4)ncnc32)O1 | -30% | -1% | 4.5µM*
COc1ccc(OC)c(N2C(=O)CC(NNC(=O)c3ccc4c(c3)OCO4)C2=O)c1 (stereo not drawn) | -24% | 5% | -26%
C/C(=N\NC(=S)NCCc1ccccc1)c1cccc(Br)c1 | ? | 7% | -17%
O=C(CN1C(=O)NC2(CCOc3ccccc32)C1=O)Nc1cccc(Cl)c1 (stereo not drawn) | 5% | 2% | 10µM*
CCC(C)n1c(SCc2ccccc2)nc2ccsc2c1=O (stereo not drawn) | 11% | 1% | 7.9µM*
SMILES | GLP1R cytotox | GLP1R ag | GLP1R inv ag
Cc1ccc(-c2cn3c(n2)sc2cc(C(=O)NCCC4=CCCCC4)ccc23)c(C)c1 | -6% | nt | 29%
CCOc1ccc(NC(=O)NCCCCc2ccccc2)cc1 | 6% | 0% | -29%
Cc1cnn(CCC(=O)NNC(=S)NCC(C)C)c1 | ? | 0% | ?
COC(=O)c1c(C)[nH]c(C(=O)/C=C/c2ccccc2F)c1C | -11% | 14% | 16%
CCCCN(C=O)c1c(CC)nc2ccc(C(=O)NCCc3c[nH]c4ccccc34)cn12 | -10% | 8% | 2%
C/C(=N\NC(=O)c1ccccc1)c1ccccc1Br | 5µM* | 9% | ?
COc1ccc(CN2CCC(CO)(Cc3ccccc3C(F)(F)F)CC2)c(F)c1 | ? | -2% | 8.9µM*
CCCC(=O)OC/C(O)=C(\C#N)c1nc2ccccc2[nH]1 | 10µM* | 8% | ?
